In PubChem BioAssay (EPA / NIEHS):
Results filed as inconclusive are left out. Calls of active or inactive are those of the source. The calls were made as follows, unless noted: active = hit-call score of the fitted dose curve at least 0.9, where 1 is the maximum; inconclusive = response in the unintended direction; inactive = score below 0.9.

Tests used:
[1] = ATG_TCF_b_cat_CIS: Attagene CIS-FACTORIAL HepG2 Assay for human T-Cell-Factor with beta-catenin (TCF/b-cat) (AID 2282965; active = hit-call score of the fitted dose curve at least 0.9, where 1 is the maximum; inactive = score below 0.9); settings: HepG2 TCF/beta-catenin cis-reporter transcription, actives raise or lower the signal
In short: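 Endogenous TCF/LEF activity read as reporter transcript level via RT-PCR and capillary electrophoresis fluorescence in transfected HepG2, 24 h exposure; gain or loss of signal fitted against DMSO controls.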

[2] = ATG_TAL_CIS: Attagene CIS-FACTORIAL HepG2 Assay for human TAL Basal Promoter (AID 2282966; active = hit-call score of the fitted dose curve at least 0.9, where 1 is the maximum; inactive = score below 0.9;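 also: background control endpoint measuring basal TAL promoter reporter mRNA not a specific factor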); settings: HepG2 Attagene cis-factorial TAL promoter reporter; actives raise or lower the signal
In short: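 Fluorescence of labelled reporter cDNA fragments, resolved by capillary electrophoresis, gave the readout. Human HepG2 liver cells carried transiently transfected cis-element reporter units and were treated for 24 hours; activity was fitted bidirectionally against DMSO.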

[3] = ATG_TGFb_CIS: Attagene CIS-FACTORIAL HepG2 Assay for human Transforming Growth Factor (TGF) (AID 2282967; active = hit-call score of the fitted dose curve at least 0.9, where 1 is the maximum; inactive = score below 0.9); settings: HepG2 Attagene CIS TGFb reporter, mRNA transcription; actives raise or lower the signal
In short: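 Cells were dosed for 24 hours, after which total RNA was reverse-transcribed and reporter sequences amplified, labeled and sized by capillary electrophoresis. Activity was fitted in both directions against DMSO.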

[4] = ATG_VDRE_CIS: Attagene CIS-FACTORIAL HepG2 Assay for human Vitamin D Receptor Element (VDRE) (AID 2282968; active = hit-call score of the fitted dose curve at least 0.9, where 1 is the maximum; inactive = score below 0.9); settings: HepG2 VDRE cis-reporter transcription, actives raise or lower the signal
In short: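 Reporter mRNA induction, quantified by capillary electrophoresis of fluorescently labelled RT-PCR products, was read 24 h after dosing HepG2 cells carrying transiently transfected cis-regulated reporter units; gain or loss relative to DMSO.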

[5] = target: Estrogen receptor (Homo sapiens) (UniProt P03372); test: ATG_ERa_TRANS: Attagene TRANS-FACTORIAL HepG2 Assay for human Estrogen Receptor alpha (ERa) (AID 2282970); settings: HepG2 Attagene TRANS ERa GAL4 reporter, mRNA
In short: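 Human liver HepG2, transient transfection of multiple GAL4-UAS reporter units; TRANS format (exogenous NR-Gal4 chimera). 24 h dosing. Readout: reporter mRNA, RT-PCR, 6-FAM primer extension, HpaI digest, capillary electrophoresis. Positive direction vs DMSO.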

[6] = target: X-box-binding protein 1 (Homo sapiens) (UniProt P17861); test: ATG_Xbp1_CIS: Attagene CIS-FACTORIAL HepG2 Assay for human X-box Binding Protein 1 (XBP1) (AID 2282972; active = hit-call score of the fitted dose curve at least 0.9, where 1 is the maximum; inactive = score below 0.9); settings: HepG2 XBP1 cis-element reporter, Attagene multiplex; actives raise or lower the signal
In short: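 After a 24-hour chemical exposure of HepG2 cells carrying cis-regulated reporters, reporter mRNA levels are assessed. Quantification uses RT-PCR, 6-FAM labelling and capillary electrophoresis. Gain- or loss-of-signal is fitted against DMSO.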

[7] = ATG_GAL4_TRANS: Attagene TRANS-FACTORIAL HepG2 Assay for GAL4 (Internal Marker) (AID 2282976); settings: HepG2 Attagene TRANS GAL4 internal marker reporter
In short: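 First, HepG2 cells were transfected with reporter units under GAL4-UAS control. Next, they were treated with chemical for 24 h. Finally, RNA was reverse-transcribed, PCR-amplified, FAM-labelled and resolved by capillary electrophoresis, with induction scored against DMSO.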

[8] = target: Glucocorticoid receptor (Homo sapiens) (UniProt P04150); test: ATG_GR_TRANS: Attagene TRANS-FACTORIAL HepG2 Assay for human Glucocorticoid Receptor (GR) (AID 2282978); settings: HepG2 Attagene TRANS GR reporter, mRNA transcription;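 also: activators score as hits since higher reporter transcript over DMSO is fitted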
In short: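 HepG2 cells transiently transfected with multiplexed reporter units in which chimeric NR-GAL4 proteins drive GAL4-UAS reporters; 24 h compound exposure. Reporter mRNA measured by RT-PCR, 6-FAM labelling, HpaI digestion and capillary electrophoresis; gain-of-signal fitted versus DMSO.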

[9] = target: Oxysterols receptor LXR-beta (Homo sapiens) (UniProt P55055); test: ATG_LXRb_TRANS: Attagene TRANS-FACTORIAL HepG2 Assay for human Liver X Receptor beta (LXRb) (AID 2282981); settings: HepG2 Attagene TRANS GAL4-LXRb reporter, mRNA
In short: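 Transient transfection HepG2 (multiplexed RTUs, GAL4-UAS); NR-Gal4 chimera; 24 h exposure; RNA → RT-PCR → 6-FAM primer extension → HpaI → CE; increase vs DMSO.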

[10] = target: Hepatocyte nuclear factor 4-alpha (Homo sapiens) (UniProt P41235); test: ATG_HNF4a_TRANS: Attagene TRANS-FACTORIAL HepG2 Assay for human Hepatocyte Nuclear Factor 4 alpha (HNF4a) (AID 2282982); settings: HepG2 HNF4a transactivation reporter, mRNA readout
In short: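 Readout is fluorescent reporter-transcript fragments resolved by capillary electrophoresis after RT-PCR from HepG2 cells dosed for 24 h. Cells carried transfected GAL4-UAS reporter constructs measuring exogenous NR-GAL4 chimera activity; DMSO served as baseline.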

[11] = ATG_M_06_TRANS: Attagene TRANS-FACTORIAL HepG2 Assay for M06 Transcription Factor (Internal Marker) (AID 2282983); settings: HepG2 Attagene TRANS M06 internal marker reporter
In short: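 Transfect HepG2 with MRTUs → dose compounds 24 h → isolate RNA, oligo(dT) RT → PCR with reporter primers → 6-FAM primer extension → HpaI digest → CE fragment analysis. Positive direction vs DMSO.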

[12] = target: Nuclear receptor subfamily 4 group A member 2 (Homo sapiens) (UniProt P43354); test: ATG_NURR1_TRANS: Attagene TRANS-FACTORIAL HepG2 Assay for human Nuclear Receptor Related Protein 1 (NURR1) (AID 2282985); settings: HepG2 Attagene TRANS reporter, mRNA readout
In short: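 Transient transfection of HepG2, human liver cells, with multiple GAL4-UAS reporter transcription units. Cells dosed 24 h, RNA isolated, reverse-transcribed, PCR-amplified, FAM-labelled, HpaI-digested, sized by capillary electrophoresis. DMSO served as negative control.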

[13] = target: Transcriptional activator Myb (Homo sapiens) (UniProt P10242); test: ATG_Myb_CIS: Attagene CIS-FACTORIAL HepG2 Assay for human Myeloblastosis (Myb) Proto-Oncogene Transcription Factor (AID 2282986; active = hit-call score of the fitted dose curve at least 0.9, where 1 is the maximum; inactive = score below 0.9); settings: HepG2 Attagene CIS-FACTORIAL Myb reporter transcription; actives raise or lower the signal
In short: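 HepG2 cells were transiently transfected with cis-regulated multiple reporter transcription units reflecting endogenous Myb activity, then exposed to compound for 24 hours. Reporter mRNA was measured by RT-PCR with capillary electrophoresis; bidirectional fitting versus DMSO baseline.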

[14] = target: Bile acid receptor (Homo sapiens) (UniProt Q96RI1); test: ATG_FXR_TRANS: Attagene TRANS-FACTORIAL HepG2 Assay for Farnesoid X Receptor (FXR) (AID 2282979); settings: HepG2 Attagene TRANS FXR-GAL4 reporter transcription;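 also: hits raise reporter mRNA above DMSO so AC50 marks FXR activation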
In short: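 Transient transfection of HepG2 with multiplexed GAL4-UAS reporter units; exogenous FXR-GAL4 chimera. Dose 24 h → TriZol RNA → oligo(dT) RT → PCR, 6-FAM primer extension, HpaI cut → CE. Gain vs DMSO.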

[15] = target: Oxysterols receptor LXR-alpha (Homo sapiens) (UniProt Q13133); test: ATG_LXRa_TRANS: Attagene TRANS-FACTORIAL HepG2 Assay for human Liver X Receptor alpha (LXRa) (AID 2282980); settings: HepG2 Attagene TRANS reporter, LXRa transactivation
In short: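 Transfect HepG2 with GAL4-UAS multiplex reporter constructs (TRANS format, chimeric receptor-GAL4); treat 24 h; extract RNA, reverse-transcribe, PCR-amplify, FAM-label, HpaI-digest; resolve fragments by capillary electrophoresis. Upward response vs DMSO.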

[16] = target: Steroid hormone receptor ERR1 (Homo sapiens) (UniProt P11474); test: ATG_ERRa_TRANS: Attagene TRANS-FACTORIAL HepG2 Assay for human Estrogen-Related Receptor alpha (ERRa) (AID 2282971); settings: HepG2 Attagene TRANS reporter, ERRa transactivation
In short: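 Reporter transcript induction was quantified by RT-PCR and capillary electrophoresis of FAM-labelled, HpaI-cut products after 24 h treatment of HepG2 cells carrying transiently transfected GAL4-UAS reporter units and an exogenous ERRa-Gal4 fusion; activity scored as increase over DMSO.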

[17] = ATG_M_19_TRANS: Attagene TRANS-FACTORIAL HepG2 Assay for M19 Transcription Factor (Internal Marker) (AID 2282974); settings: HepG2 Attagene TRANS-FACTORIAL M19 internal marker reporter
In short: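 HepG2 cells transiently transfected with multiple GAL4-UAS reporter transcription units were exposed to chemicals for 24 h. Reporter mRNA was read by RT-PCR, 6-FAM primer extension, HpaI digestion and capillary electrophoresis; gain of signal fitted relative to DMSO.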

[18] = ATG_M_32_TRANS: Attagene TRANS-FACTORIAL HepG2 Assay for M32 Transcription Factor (Internal Marker) (AID 2282984); settings: HepG2 Attagene TRANS M32 internal marker reporter;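 also: transcript level of a background control reporter unit measured by RT-PCR and capillary electrophoresis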
In short: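 Measures reporter mRNA induction in human HepG2 liver cells after 24 h chemical treatment. Transcripts from transiently transfected GAL4-UAS reporter units are amplified, fluorescently labelled and sized by capillary electrophoresis; gain of signal relative to DMSO.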

Measured: AC50

Chain of Hepatocyte nuclear factor 4-alpha (Homo sapiens) (P41235 whole entry, looked up, the tested form may be a part): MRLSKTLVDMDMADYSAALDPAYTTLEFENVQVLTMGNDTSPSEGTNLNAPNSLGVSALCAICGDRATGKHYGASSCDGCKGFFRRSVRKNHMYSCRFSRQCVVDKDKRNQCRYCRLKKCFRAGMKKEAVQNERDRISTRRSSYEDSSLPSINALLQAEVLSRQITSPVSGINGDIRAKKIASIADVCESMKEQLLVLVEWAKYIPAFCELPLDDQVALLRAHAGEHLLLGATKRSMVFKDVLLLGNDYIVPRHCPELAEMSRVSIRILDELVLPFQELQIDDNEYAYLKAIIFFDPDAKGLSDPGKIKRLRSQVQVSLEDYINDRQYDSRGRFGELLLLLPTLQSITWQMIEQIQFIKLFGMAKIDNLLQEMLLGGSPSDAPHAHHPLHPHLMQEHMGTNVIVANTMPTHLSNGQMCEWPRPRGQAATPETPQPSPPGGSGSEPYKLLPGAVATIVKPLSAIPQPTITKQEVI
Chain of Transcriptional activator Myb (Homo sapiens) (P10242 whole entry, looked up): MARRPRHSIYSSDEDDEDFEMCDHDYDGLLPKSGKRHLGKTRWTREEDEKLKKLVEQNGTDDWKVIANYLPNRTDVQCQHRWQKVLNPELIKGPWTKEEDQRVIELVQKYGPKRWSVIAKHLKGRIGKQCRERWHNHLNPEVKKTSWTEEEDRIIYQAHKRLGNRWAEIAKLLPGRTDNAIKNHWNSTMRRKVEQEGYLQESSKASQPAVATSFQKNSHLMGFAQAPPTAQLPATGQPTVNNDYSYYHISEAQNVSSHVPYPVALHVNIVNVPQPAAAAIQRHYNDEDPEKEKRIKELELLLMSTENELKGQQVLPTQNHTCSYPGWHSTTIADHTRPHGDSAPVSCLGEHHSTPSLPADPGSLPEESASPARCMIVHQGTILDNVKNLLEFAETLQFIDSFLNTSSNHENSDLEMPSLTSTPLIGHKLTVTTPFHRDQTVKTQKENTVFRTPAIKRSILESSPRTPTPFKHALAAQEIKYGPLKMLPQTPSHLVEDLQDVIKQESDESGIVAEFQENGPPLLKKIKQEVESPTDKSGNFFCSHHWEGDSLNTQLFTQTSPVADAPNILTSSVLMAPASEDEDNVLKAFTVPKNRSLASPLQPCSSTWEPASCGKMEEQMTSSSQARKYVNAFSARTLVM
Chain of Oxysterols receptor LXR-alpha (Homo sapiens) (Q13133 whole entry, looked up, the tested form may be a part): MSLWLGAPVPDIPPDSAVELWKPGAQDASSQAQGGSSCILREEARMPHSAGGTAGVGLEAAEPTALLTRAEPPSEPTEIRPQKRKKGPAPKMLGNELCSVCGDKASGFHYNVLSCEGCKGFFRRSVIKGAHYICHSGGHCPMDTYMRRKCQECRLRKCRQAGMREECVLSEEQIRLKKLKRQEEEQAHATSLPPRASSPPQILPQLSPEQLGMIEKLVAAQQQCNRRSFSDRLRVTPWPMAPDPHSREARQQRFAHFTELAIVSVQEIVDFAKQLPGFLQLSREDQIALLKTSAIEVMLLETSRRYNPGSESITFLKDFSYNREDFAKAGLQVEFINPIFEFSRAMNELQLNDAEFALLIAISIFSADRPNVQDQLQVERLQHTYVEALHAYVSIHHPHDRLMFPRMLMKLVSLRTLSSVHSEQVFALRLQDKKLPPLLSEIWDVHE
Chain of Nuclear receptor subfamily 4 group A member 2 (Homo sapiens) (P43354 whole entry, looked up, the tested form may be a part): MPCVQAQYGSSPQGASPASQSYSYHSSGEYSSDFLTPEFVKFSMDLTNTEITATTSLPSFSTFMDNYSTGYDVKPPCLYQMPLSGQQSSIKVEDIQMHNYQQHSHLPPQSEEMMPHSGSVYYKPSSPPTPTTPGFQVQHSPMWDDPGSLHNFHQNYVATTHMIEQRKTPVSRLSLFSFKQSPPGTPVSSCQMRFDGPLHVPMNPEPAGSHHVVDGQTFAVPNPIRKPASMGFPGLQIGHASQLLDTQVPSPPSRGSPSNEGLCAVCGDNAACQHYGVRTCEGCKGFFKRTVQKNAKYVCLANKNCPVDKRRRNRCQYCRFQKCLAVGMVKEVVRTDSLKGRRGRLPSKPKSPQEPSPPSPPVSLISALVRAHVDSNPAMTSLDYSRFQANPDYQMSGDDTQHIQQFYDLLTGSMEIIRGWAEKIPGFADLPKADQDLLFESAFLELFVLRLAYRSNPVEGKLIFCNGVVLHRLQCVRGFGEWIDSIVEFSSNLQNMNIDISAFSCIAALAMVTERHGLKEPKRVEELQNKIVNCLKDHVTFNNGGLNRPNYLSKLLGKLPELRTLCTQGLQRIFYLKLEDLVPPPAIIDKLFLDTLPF
Chain of Estrogen receptor (Homo sapiens) (P03372 whole entry, looked up, the tested form may be a part): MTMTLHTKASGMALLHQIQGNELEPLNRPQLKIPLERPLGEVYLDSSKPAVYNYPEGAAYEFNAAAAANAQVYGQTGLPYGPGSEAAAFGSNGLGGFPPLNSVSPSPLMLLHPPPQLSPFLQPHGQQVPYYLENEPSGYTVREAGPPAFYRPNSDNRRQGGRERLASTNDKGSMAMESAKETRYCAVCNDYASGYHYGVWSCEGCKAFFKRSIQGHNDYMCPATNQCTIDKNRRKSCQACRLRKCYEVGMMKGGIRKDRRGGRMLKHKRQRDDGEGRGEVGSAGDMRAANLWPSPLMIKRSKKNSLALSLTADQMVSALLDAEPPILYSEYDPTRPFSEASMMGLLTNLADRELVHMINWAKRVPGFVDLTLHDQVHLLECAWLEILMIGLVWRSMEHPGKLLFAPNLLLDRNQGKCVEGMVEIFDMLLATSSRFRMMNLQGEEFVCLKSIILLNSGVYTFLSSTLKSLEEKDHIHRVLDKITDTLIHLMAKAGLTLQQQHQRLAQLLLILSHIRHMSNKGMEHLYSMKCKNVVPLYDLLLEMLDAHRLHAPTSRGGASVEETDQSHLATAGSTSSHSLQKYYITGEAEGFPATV
Chain of Glucocorticoid receptor (Homo sapiens) (P04150 whole entry, looked up, the tested form may be a part): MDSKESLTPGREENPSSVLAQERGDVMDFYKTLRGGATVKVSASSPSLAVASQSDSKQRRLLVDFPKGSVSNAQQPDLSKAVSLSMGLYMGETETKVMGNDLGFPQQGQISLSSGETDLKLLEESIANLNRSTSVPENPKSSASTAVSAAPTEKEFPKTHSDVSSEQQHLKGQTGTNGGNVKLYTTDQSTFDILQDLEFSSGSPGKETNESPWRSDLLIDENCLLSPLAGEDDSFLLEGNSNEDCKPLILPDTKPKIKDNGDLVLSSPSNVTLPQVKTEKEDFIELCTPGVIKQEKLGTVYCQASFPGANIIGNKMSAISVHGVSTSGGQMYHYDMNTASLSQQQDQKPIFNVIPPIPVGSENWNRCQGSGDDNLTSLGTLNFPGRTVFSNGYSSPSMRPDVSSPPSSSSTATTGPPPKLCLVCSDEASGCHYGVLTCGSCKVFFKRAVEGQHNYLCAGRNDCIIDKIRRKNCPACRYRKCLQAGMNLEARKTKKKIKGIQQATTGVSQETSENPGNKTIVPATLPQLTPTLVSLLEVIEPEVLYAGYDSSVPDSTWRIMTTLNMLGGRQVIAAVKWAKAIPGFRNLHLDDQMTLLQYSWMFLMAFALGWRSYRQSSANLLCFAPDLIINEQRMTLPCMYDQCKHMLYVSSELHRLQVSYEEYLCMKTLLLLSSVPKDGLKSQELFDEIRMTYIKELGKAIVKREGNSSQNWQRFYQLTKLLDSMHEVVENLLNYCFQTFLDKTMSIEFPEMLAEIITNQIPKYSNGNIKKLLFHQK
Chain of Oxysterols receptor LXR-beta (Homo sapiens) (P55055 whole entry, looked up, the tested form may be a part): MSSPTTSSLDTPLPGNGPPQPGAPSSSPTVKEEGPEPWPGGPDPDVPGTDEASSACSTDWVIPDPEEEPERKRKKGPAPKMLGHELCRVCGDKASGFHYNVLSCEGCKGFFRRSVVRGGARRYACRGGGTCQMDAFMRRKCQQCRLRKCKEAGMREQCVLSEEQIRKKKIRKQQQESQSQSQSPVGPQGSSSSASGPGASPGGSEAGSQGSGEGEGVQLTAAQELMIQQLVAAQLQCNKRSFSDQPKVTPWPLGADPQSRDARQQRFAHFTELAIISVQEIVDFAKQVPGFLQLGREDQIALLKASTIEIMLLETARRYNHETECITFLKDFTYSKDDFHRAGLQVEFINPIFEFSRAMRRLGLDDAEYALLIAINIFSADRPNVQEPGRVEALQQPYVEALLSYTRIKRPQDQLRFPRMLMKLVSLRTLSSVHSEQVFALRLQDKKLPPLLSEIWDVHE
Chain of X-box-binding protein 1 (Homo sapiens) (P17861 whole entry, looked up): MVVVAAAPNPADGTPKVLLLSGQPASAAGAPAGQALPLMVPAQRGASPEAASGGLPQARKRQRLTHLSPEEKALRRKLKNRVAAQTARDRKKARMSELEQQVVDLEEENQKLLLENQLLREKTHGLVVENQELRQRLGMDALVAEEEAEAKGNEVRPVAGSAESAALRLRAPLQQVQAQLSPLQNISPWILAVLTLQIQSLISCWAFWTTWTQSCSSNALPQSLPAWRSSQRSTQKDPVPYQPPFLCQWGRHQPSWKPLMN
Chain of Bile acid receptor (Homo sapiens) (Q96RI1 whole entry, looked up, the tested form may be a part): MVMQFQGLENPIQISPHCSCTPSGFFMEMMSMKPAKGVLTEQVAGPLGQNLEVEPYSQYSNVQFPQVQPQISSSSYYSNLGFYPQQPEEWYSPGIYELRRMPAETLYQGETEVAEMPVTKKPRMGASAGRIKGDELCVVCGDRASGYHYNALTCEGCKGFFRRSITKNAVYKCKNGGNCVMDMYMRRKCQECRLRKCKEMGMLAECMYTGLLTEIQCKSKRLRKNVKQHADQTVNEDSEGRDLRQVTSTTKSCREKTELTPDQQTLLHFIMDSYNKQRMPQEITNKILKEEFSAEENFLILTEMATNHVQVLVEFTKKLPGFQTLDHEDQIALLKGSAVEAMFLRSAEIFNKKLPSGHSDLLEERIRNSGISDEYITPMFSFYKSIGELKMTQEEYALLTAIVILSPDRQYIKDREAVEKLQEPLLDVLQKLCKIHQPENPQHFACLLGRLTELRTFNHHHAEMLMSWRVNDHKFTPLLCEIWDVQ

NC(=O)c1cnccn1
not listed: [14] | [15] | [16] | [17] | [18]
inactive: all other assays above

O=C1OC2(c3ccc(O)cc3Oc3cc(O)ccc32)c2ccccc21
active: [5] 27.7 µM
not listed: [7] | [9] | [12] | [16] | [17] | [18]
inactive: all other assays above

CC1=CC(O)CC(C)(C)C1 (configuration not stated)
not listed: [5] | [10] | [11] | [12] | [14]
inactive: all other assays above

CC12CCC(C1)C(C)(C)C2O (configuration not stated)
not listed: [7] | [8] | [15] | [16] | [17] | [18]
inactive: all other assays above

CC(=O)OC/C=C(C)/C=C/C=C(C)/C=C/C1=C(C)CCCC1(C)C
active: [1] 100 µM | [3] 1.23 µM | [4] 0.946 µM
not listed: [8] | [9] | [11] | [14] | [16] | [17]
inactive: all other assays above
